# Laboratory results taken from article PMC5540273 (PLoS ONE, 2017).
# Tested on: WNK1
# Settings: concentration: 1 μM, replicates: in singlicate; n = 1
# 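Also: KINOMEscan kinase panel screen.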
row,SMILES,%Inh
1,CCn1c(-c2nonc2N)nc2c(C#CC(C)(C)O)ncc(OCCCCN)c21.O=C(O)C(F)(F)F.O=C(O)C(F)(F)F [GSK507274],19%
2,COc1cc2c(cc1OCCN1CCNCC1)ncc1c3ccc(C#N)cc3[nH]c21,12%
3,COc1cccc(C(=O)Nc2cccc(Oc3ccc4nc(NC(=O)C5CC5)cn4n3)c2)c1,0%
4,FC(F)(F)c1ccc(/C=C/c2cncnc2Nc2ccc3[nH]c(Cc4ccccc4)nc3c2)cc1 [GW709199],0%
5,Cc1cccc(Nc2nc(N[C@H]3CCNC3)ncc2C(N)=O)c1.Cl [GSK2197149],0%
6,NCCCC(NC(=O)c1cc(Br)c(-c2ccnc3[nH]ccc23)s1)c1ccccc1.O=C(O)C(F)(F)F.O=C(O)C(F)(F)F (centres unmarked) [GSK1287544],30%
7,CC(C)(C)c1ccc2nccc(Nc3cccc(O)c3)c2c1 [GW856795],0%
8,c1ccc(-c2n[nH]cc2Nc2ccnc3ccccc23)nc1 [GW694077],0%
9,COc1cccc(NC(=O)NC2CCN(c3ccnc(Nc4cc(OC)c(OC)c(OC)c4)n3)C2)c1 (centres unmarked) [GSK1379763],8%
10,COC(=O)Nc1nc2ccc(Oc3ccc(NC(=O)Nc4cc(C(F)(F)F)ccc4F)cc3)cc2n1C.Cl [GW692089],0%
11,COc1cccc(C2=C(Nc3ccc(Cl)c(C(=O)O)c3)C(=O)NC2=O)c1 [SB-390769],100%
12,COc1cc(Nc2nccc(-c3c(-c4cccc(NC(=O)c5c(F)cccc5F)c4)nn4ccccc34)n2)cc(OC)c1OC [GSK323521],27%
13,Cn1cc(-c2[nH]c3cc(NC(=O)[C@H](N)C4CCCCC4)cc4c3c2C=NNC4=O)cn1,0%
14,Nc1ncc(-c2cccnc2)c2scc(-c3ccc4c(c3)CCN4C(=O)Cc3ccccc3)c12 [GSK683281],17%
15,CCCCc1nn2ncccc2c1-c1ccnc(Nc2ccc(N3CCN(C)CC3)cc2)n1 [GW684941],11%
16,O=C(Nc1n[nH]c2cc(-c3ccoc3)ccc12)C1CC1 [SB-738481],0%
17,Cl.c1ccc(-c2ccc3c(Nc4ccc5[nH]ncc5c4)ccnc3c2)nc1 [GW440137],11%
18,Cn1cc(-c2ccc3c(c2)CCN3C(=O)Cc2cccc(Cl)c2)c2c(N)ncnc21 [GSK2606590],13%
19,COc1cccc(-c2ccc3c(NC(=O)C4CC4)n[nH]c3n2)c1 [SB-710903],45%
20,Nc1ncc(-c2ccc3nccc(-c4ccncc4)c3c2)cc1S(=O)(=O)N1CCOCC1 [GSK1627798],0%
21,COc1cc(Nc2nccc(N3CCC(NC(=O)Nc4cccc(C(C)=O)c4)C3)n2)cc(OC)c1OC (centres unmarked) [GSK1379753],0%
22,COCCOCCOc1cc2ncc3c4ccc(C#N)cc4[nH]c3c2cc1OC,0%
23,COc1ccc(Nc2nccc(NCCNC(=O)c3cc4ccccc4s3)n2)cc1 [GSK1379896],6%
24,COC(=O)Nc1nc2cc(Oc3ccc(NC(=O)Nc4cc(C(F)(F)F)ccc4F)cn3)ccc2[nH]1.Cl.Cl [GW681170],6%
25,O=C(Nc1n[nH]c2nc(-c3ccc(O)cc3)ccc12)C1CC1 [SB-710363],32%

# Tested on: WNK2
# Settings: concentration: 1 μM, replicates: in singlicate; n = 1
row,SMILES,%Inh
1,Nc1n[nH]c2cnc(-c3ccccc3)cc12 [SB-642124],2%
2,CN(c1ccc(NC(=O)Nc2cc(C(F)(F)F)ccc2F)cc1)c1ccnc(Nc2ccc(S(N)(=O)=O)cc2)n1 [GW809893],0%
3,CC(C)c1nc(-c2cccc(NS(=O)(=O)c3c(F)cccc3F)c2F)c(-c2ccnc(Nc3ccc(N4CCOCC4)nc3)n2)s1 [GSK2008607],13%
4,O=C(Nc1cccc(-c2nn3ncccc3c2-c2ccnc(Nc3ccccc3)n2)c1)c1c(F)cccc1F [GSK198271],60%
5,O=C(Nc1ccccc1F)NC1CCN(c2ccnc(Nc3ccc(F)cc3)n2)CC1 [GSK1379800],6%
6,Cl.c1ccc(-c2ccc3c(Nc4ccc5[nH]ccc5c4)ccnc3c2)nc1 [GW440138],13%
7,COc1ccc(CNC(=O)NC2CCN(c3ccnc(Nc4ccc(F)cc4)n3)CC2)cc1 [GSK1379788],7%
8,CN(C)Cc1ccc(-c2ccc3c(Nc4ccc(Oc5ccccn5)cc4)ccnc3c2)o1 [GW567148],14%
9,CNC(=O)c1ccccc1Nc1nc(Nc2ccc(N3CCOCC3)cc2)ncc1Cl.Cl [GSK1576028],5%
10,CCS(=O)(=O)c1ccc(OC)c(Nc2nccc(-c3c(-c4cccc(NC(=O)c5c(F)cccc5F)c4)nn4ncccc34)n2)c1 [GSK326180],35%
11,c1ccc(Oc2ccc(Nc3ccnc4cc(-c5ccc(CNCCN6CCOCC6)o5)ccc34)cc2)nc1 [GW567145],21%
12,Cc1ccc(C)c(NC(=O)NC2CCN(c3ccnc(Nc4ccc(F)cc4)n3)C2)c1 (centres unmarked) [GSK1379720],0%
13,CCn1c(-c2nonc2N)nc2c(C#CC(C)(C)O)ncc(OCCCCN)c21.O=C(O)C(F)(F)F.O=C(O)C(F)(F)F [GSK507274],0%
14,COc1cc2c(cc1OCCN1CCNCC1)ncc1c3ccc(C#N)cc3[nH]c21,41%
15,COc1cccc(C(=O)Nc2cccc(Oc3ccc4nc(NC(=O)C5CC5)cn4n3)c2)c1,0%
16,FC(F)(F)c1ccc(/C=C/c2cncnc2Nc2ccc3[nH]c(Cc4ccccc4)nc3c2)cc1 [GW709199],0%
17,Cc1cccc(Nc2nc(N[C@H]3CCNC3)ncc2C(N)=O)c1.Cl [GSK2197149],0%
18,NCCCC(NC(=O)c1cc(Br)c(-c2ccnc3[nH]ccc23)s1)c1ccccc1.O=C(O)C(F)(F)F.O=C(O)C(F)(F)F (centres unmarked) [GSK1287544],0%
19,CC(C)(C)c1ccc2nccc(Nc3cccc(O)c3)c2c1 [GW856795],0%

row,SMILES,%Inh
1,c1ccc(-c2n[nH]cc2Nc2ccnc3ccccc23)nc1 [GW694077],0%
2,COc1cccc(NC(=O)NC2CCN(c3ccnc(Nc4cc(OC)c(OC)c(OC)c4)n3)C2)c1 (centres unmarked) [GSK1379763],11%
3,COC(=O)Nc1nc2ccc(Oc3ccc(NC(=O)Nc4cc(C(F)(F)F)ccc4F)cc3)cc2n1C.Cl [GW692089],0%
4,COc1cccc(C2=C(Nc3ccc(Cl)c(C(=O)O)c3)C(=O)NC2=O)c1 [SB-390769],8%
5,COc1cc(Nc2nccc(-c3c(-c4cccc(NC(=O)c5c(F)cccc5F)c4)nn4ccccc34)n2)cc(OC)c1OC [GSK323521],59%
6,Cn1cc(-c2[nH]c3cc(NC(=O)[C@H](N)C4CCCCC4)cc4c3c2C=NNC4=O)cn1,4%
7,Nc1ncc(-c2cccnc2)c2scc(-c3ccc4c(c3)CCN4C(=O)Cc3ccccc3)c12 [GSK683281],28%
8,CCCCc1nn2ncccc2c1-c1ccnc(Nc2ccc(N3CCN(C)CC3)cc2)n1 [GW684941],31%
9,O=C(Nc1n[nH]c2cc(-c3ccoc3)ccc12)C1CC1 [SB-738481],0%
10,Cl.c1ccc(-c2ccc3c(Nc4ccc5[nH]ncc5c4)ccnc3c2)nc1 [GW440137],14%
11,Cn1cc(-c2ccc3c(c2)CCN3C(=O)Cc2cccc(Cl)c2)c2c(N)ncnc21 [GSK2606590],18%
12,COc1cccc(-c2ccc3c(NC(=O)C4CC4)n[nH]c3n2)c1 [SB-710903],57%
13,Nc1ncc(-c2ccc3nccc(-c4ccncc4)c3c2)cc1S(=O)(=O)N1CCOCC1 [GSK1627798],0%
14,COc1cc(Nc2nccc(N3CCC(NC(=O)Nc4cccc(C(C)=O)c4)C3)n2)cc(OC)c1OC (centres unmarked) [GSK1379753],65%
15,COCCOCCOc1cc2ncc3c4ccc(C#N)cc4[nH]c3c2cc1OC,0%
16,COc1ccc(Nc2nccc(NCCNC(=O)c3cc4ccccc4s3)n2)cc1 [GSK1379896],55%
17,COC(=O)Nc1nc2cc(Oc3ccc(NC(=O)Nc4cc(C(F)(F)F)ccc4F)cn3)ccc2[nH]1.Cl.Cl [GW681170],8%
18,O=C(Nc1n[nH]c2nc(-c3ccc(O)cc3)ccc12)C1CC1 [SB-710363],0%
